# Screens (PubChem)
# PGC1a acetyl inh: lowers PGC1a acetylation signal in U2OS cells | AlphaScreen anti-acetyl-lysine; with virally co-expressed GCN5 acetyltransferase | inhibition, % at 15.6 µM | actives 0.17% (n = 350,000);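 active means every replicate shows inhibition of at least 40%; inconclusive means mean inhibition at least 40% but some replicate below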
# F508del corr: correctors of CFTR F508del function in bronchial epithelial cells; CFBE cells, YFP halide quenching; stimulated with forskolin plus potentiator P3; % fluorescence drop versus neutral controls; activity (quench increase), % at 7.58 µM; AID 720511; actives 0.36% (n = 350,000);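 active means mean added fluorescence quench of at least 8% versus neutral control, with both replicates also reaching 8%; inconclusive means only one of the mean or replicate conditions met; inactive means mean below 8% and not both replicates reaching 8%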;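 further: cells transiently co-express mutant CFTR-F508del with the halide-sensitive YFP; corrector assay measuring rescue of mutant channel to the surface after 24 h compound exposure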
# GSIS activator: GLuc luminescence reporter in INS-1E cells, primary screen for activators of glucose-dependent secretion of insulin | activation, % at 16.6 µM | INS-1E GLuc reporter insulin secretion, 2-3 h | actives 0.61% (n = 370,000);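 active means lowest replicate activation of at least 40%, so every replicate reaches that level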
# PAX8 inh HTS: PAX8 transcriptional activity inhibition; inhibition, % at 12.6 µM; RMG-I TPO-luciferase reporter, SteadyGlo, 24 h; actives 1.2% (n = 360,000);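 active means mean replicate inhibition at least 60% with every replicate also reaching 60%; inconclusive means only one of the two criteria is met; inactive means mean below 60% and not all replicates reaching 60%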;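 further: luciferase light reporting Pax8 driven TPO promoter activity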
# Env fusion inh: HIV envelope-mediated fusion inhibition; HeLa-JRFL Env/CEM21 cell fusion, luciferase; actives 1.1% (n = 360,000); inhibition, % at 12.3 µM;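 active means mean replicate inhibition score of at least 50 and every replicate individually at or above 50; inconclusive means only one of the two criteria met; inactive means mean below 50 and not all replicates reaching 50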
# EWS-Fli block: inhibitors of EWS/Fli oncoprotein transcriptional activity; A673 NR0B1-luciferase reporter, viability-normalised; actives 0.67% (n = 350,000); AID 651661; inhibition, % at 12.6 µM;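 active means mean inhibition of at least 50% after viability correction, with every replicate also passing that limit; inconclusive means mean reaches 50% but only one of two replicates passes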;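 further: firefly luciferase signal divided by Alamar Blue viability fluorescence both relative to DMSO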
# Numbers stand for hits; - = inactive; ? = inconclusive; . = no result given; ! = not active in a repeat; [ ] = remark or other dose. A selection: hits, their analogues and other compounds. The true share with any hit is near 2.7%.
SMILES,PGC1a acetyl inh,F508del corr,GSIS activator,PAX8 inh HTS,Env fusion inh,EWS-Fli block
N#C/C(=C/c1ccc(Sc2nc3ccccc3[nH]2)o1)c1cccc(Br)c1,-,.,.,.,.,.
O=C(O)c1cc(S(=O)(=O)O)cc(Nc2c3ccccc3nc3ccccc23)c1O,-,-,.,-,-,-
COc1cc(S(=O)(=O)NCc2ccncc2)ccc1Br,-,-,-,-,64.5,-
Cc1cn(CC(C)C)c(=O)n(-c2ccccc2)c1=O,-,-,51.1,.,-,-
CNC(=O)CSc1nc2cccnc2n1C1CCCCC1,-,-,-,-,-,-
O=C(C[C@H]1C=C[C@@H](NC(=O)Nc2ccccc2F)[C@@H](CO)O1)NCc1ccc(Cl)cc1,-,-,-,-,72[16.7 µM],-
O=C(Nc1cccc(F)c1)N1CC(=O)N2[C@H](CO)[C@H](c3ccc(-c4ccc(F)cc4)cc3)[C@H]2C1,-,-,-,-,.,-
COc1cccc(C(=O)Nc2ccc3c(c2)OC[C@@H](C)N(C(=O)C2CCCC2)C[C@H](C)[C@@H](OC)CN(C)C3=O)c1,.,-,-,-,.,-
O=C(C[C@H]1C=C[C@@H](NS(=O)(=O)c2ccc(F)cc2)[C@@H](CO)O1)NCCN1CCCCC1,-,-,-,-,-,-
CCN(CC)c1ccc(/C=C/c2ccc3ccc(OC)cc3[n+]2CC)cc1,-,-,-,83,-,57
C[C@@H]1CC=CC[C@@H](c2ccccc2)NC(=O)[C@@H](C)N(C)C(=O)c2ccccc2O1 (mixture of isomers),.,.,-,.,.,.
C[C@H](CO)N1C[C@H](C)[C@@H](CN(C)S(=O)(=O)c2ccc(F)cc2)Oc2cc(C#Cc3ccncc3)ccc2S1(=O)=O,-,-,-,.,-,-
O=C(Nc1ccccc1)Nc1nc(-c2ccc(Cl)cc2)cs1,-,-,.,-,.,-
Cc1sc2ncnc(Sc3nnnn3-c3ccc(Cl)cc3)c2c1C,-,.,.,75,50,.
CC[C@@]12C(=O)N(c3ccc(OC)cc3)C(=O)N1[C@H](c1ccc(Cl)cc1)[C@@H]1C(=O)N(C3CCCCC3)C(=O)[C@@H]12,-,-,-,-,87,-
CN(C)C(=O)C[C@@H]1CC[C@@H]2[C@H](COC[C@H](O)CN2S(=O)(=O)c2ccccc2)O1,-,-,-,.,.,.
C[C@H](CO)N1C[C@H](C)[C@H](CN(C)S(=O)(=O)c2ccccc2)OCCCC[C@H](C)Oc2ccc(NS(=O)(=O)c3ccc(Cl)cc3)cc2C1=O,-,-,-,83.5,-,-
Cc1cccc(NC(=O)c2ccc(S(=O)(=O)N3CCCCCC3)cc2)n1,-,-,-,-,-,-
O=C(c1ccc2c(c1)OCO2)N1C[C@@H]2N[C@H](C1)C2c1ccc(-c2cccnc2)cc1 (stereo partly specified),-,-,-,-,.,64!
CN1C(=O)c2cc(NC(=O)C3CCCC3)ccc2OC[C@H]2O[C@@H](CC(=O)NCC(F)(F)F)CC[C@@H]21,-,-,-,-,.,-
Cc1ccc(S(=O)(=O)N(C)C[C@H]2Oc3cc(-c4cccc(F)c4)ccc3S(=O)(=O)N([C@@H](C)CO)C[C@H]2C)cc1,-,-,-,-,69[16.7 µM],-
CN(C)c1ccc(Nc2nc(N)c3ccccc3n2)cc1,.,-,-,78,-,77
CCCN(C)C[C@H]1Oc2cc(-c3cncnc3)ccc2S(=O)(=O)N([C@H](C)CO)C[C@H]1C,-,-,-,.,-,-
O=C(Cc1ccccc1)N[C@@H]1C=C[C@H](CC(=O)N2CCCCC2)O[C@@H]1CO,-,-,-,-,57[16.7 µM],-
Cc1cccc(C)c1-n1nnnc1-c1nc2cc3ccccc3cc2[nH]c1=O,.,-,-,-,-,54
SMILES,PGC1a acetyl inh,F508del corr,GSIS activator,PAX8 inh HTS,Env fusion inh,EWS-Fli block
CCN(CC(=O)NCc1ccc(Cl)cc1)C(=O)CSc1cc(C)ccc1C,-,-,-,-,-,-
O=C(CN(Cc1ccccc1)S(=O)(=O)c1ccc(F)cc1)NCCC1=CCCCC1,.,.,.,.,109,.
CCOC(=O)[C@@H]1[C@H]2COc3ccc(Br)cc3[C@@H]2N2C(=O)N(c3ccc(Cl)cc3)C(=O)[C@@]12C,-,-,-,-,66.7,-
CCCCCCCCN1C(=O)[C@H](CC(=O)NCc2ccccc2)C[C@@]2(C(=O)OC)CC(C)(C)CC=C12,.,-,-,-,-,-
O=C1CC(c2ccccc2)CC(O)=C1C=Nc1ccccc1 (stereo unspecified),-,-,-,-,-,-
CO[C@@H]1CN(C)C(=O)c2ccc(NS(=O)(=O)c3ccc(-c4ccccc4)cc3)cc2OC[C@@H](C)NC[C@@H]1C,-,-,-,-,.,.
C=CC(=O)N1C/C(=C/c2ccccc2)C(=O)/C(=C\c2ccccc2)C1,73,-,50,80,79,72
Cc1noc(C)c1NC(=O)N(C)C[C@@H]1Oc2ccc(NC(=O)NC3CCCCC3)cc2C(=O)N([C@@H](C)CO)C[C@@H]1C,-,-,-,.,.,-
C[C@@H]1CN([C@H](C)CO)S(=O)(=O)c2ccc(-c3ccc(F)cc3)cc2O[C@H]1CN(C)C(=O)Nc1ccc(F)cc1,-,-,-,.,-,-
c1ccc(-c2nnc(-c3ccccn3)nc2NC2CCCCC2)cc1,-,.,-,68.7,-,.
CC(C)NC(=O)N(C)C[C@@H]1Oc2ccccc2C(=O)N(C)C[C@@H]1C,.,.,-,.,.,.
C[C@@H]1CN([C@H](C)CO)C(=O)c2cc(C3=CCCCC3)cnc2O[C@@H]1CN(C)Cc1ccccn1,-,-,-,.,-,-
COc1cc(OC)c2c(-c3cccc(-c4ccc(OC)c(OC)c4)c3)cc(=O)oc2c1,-,9.2,-,-,-,52.9
